Results filed as inconclusive are left out. The source made the active and inactive calls. The calls were made as follows: active = hit-call score of the fitted dose curve at least 0.9, where 1 is the maximum; inconclusive = response in the unintended direction; inactive = score below 0.9.
These compounds were tested against human Norepinephrine Transporter (NET), SLC6A2 (gene 6530) (UniProt P23975) (assay: NVS_TR_hNET: NovaScreen (NVS) Transporter Assay for human Norepinephrine Transporter (NET) (AID 2283377);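 also: cell-free membrane protein extracted from CHO cells expressing human NET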).
human Norepinephrine Transporter (NET), SLC6A2 (gene 6530), sequence (P23975 whole entry, looked up): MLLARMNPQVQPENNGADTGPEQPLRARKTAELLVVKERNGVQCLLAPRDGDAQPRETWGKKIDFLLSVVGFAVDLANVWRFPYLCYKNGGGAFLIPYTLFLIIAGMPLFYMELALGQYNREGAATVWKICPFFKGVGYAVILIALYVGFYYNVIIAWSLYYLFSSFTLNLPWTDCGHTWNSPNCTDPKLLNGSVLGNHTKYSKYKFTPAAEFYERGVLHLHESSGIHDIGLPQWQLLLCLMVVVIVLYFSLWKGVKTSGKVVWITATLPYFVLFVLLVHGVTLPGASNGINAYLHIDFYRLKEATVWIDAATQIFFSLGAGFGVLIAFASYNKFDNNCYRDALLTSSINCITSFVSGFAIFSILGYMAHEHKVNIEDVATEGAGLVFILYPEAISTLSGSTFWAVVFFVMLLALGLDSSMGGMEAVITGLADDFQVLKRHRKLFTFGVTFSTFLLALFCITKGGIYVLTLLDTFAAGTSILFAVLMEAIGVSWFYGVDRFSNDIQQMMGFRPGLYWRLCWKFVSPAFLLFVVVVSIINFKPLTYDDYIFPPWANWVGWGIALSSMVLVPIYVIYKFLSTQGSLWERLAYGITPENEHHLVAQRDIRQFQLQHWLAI
Description: NVS_TR_hNET is a biochemical, single-readout assay that uses extracted gene-proteins from CHO in a cell-free assay. Measurements were taken 1 hour after chemical dosing in a 96-well plate.NVS_TR_hNET is one of one assay component(s) measured or calculated from the NVS_TR_hNET assay. It is designed to make measurements of radioligand binding, a form of binding reporter, as detected with scintillation counting signals by Filter-based radiodetection technology.Data from the assay component NVS_TR_hNET was analyzed into 1 assay endpoint. This assay endpoint, NVS_TR_hNET, was analyzed in the positive analysis fitting direction relative to DMSO as the negative control and baseline of activity. Using a type of binding reporter, loss-of-signal activity can be used to understand changes in the binding as they relate to the gene SLC6A2. Furthermore, this assay endpoint can be referred to as a primary readout, because the performed assay has only produced 1 assay endpoint. To generalize the intended target to other relatable targets, this assay endpoint is annotated to the transporter intended target family, where the subfamily is neurotransmitter transporter.
Binding assays used specific radioligands (tritiated, iodinated) with non-radioactive competitive displacement ligands in agonist or antagonist protocols (as indicated) and various reference compounds and inhibitors to titrate specific binding to receptors and transporters. Most enzyme assays (CYPs, kinases, phosphatases, proteases, HDACs) used recombinant protein and specific substrates (fluorescence mostly, some colorimetric and radioactive) and inhibitors, followed by a biochemical separation of substrate and product. All assays for the biochemical HTS were initially run in duplicate at a single concentration (10 uM for CYP450 assays and 25 uM for all others). […] Each assay was run with positive and negative controls, and concurrent controls on every plate. The follow-up (secondary) screen tested active chemical-pairs in concentration series, as well as a few additional assays not tested in the primary screen, some selected negative inactives, and several cases re-run in the concentration series for confirmatory purposes.

SMILES	AC50	outcome
Cc1ccc(OP(=O)(Oc2ccc(C)cc2C)Oc2ccc(C)cc2C)c(C)c1	1.47 µM (active)	
N#Cc1ccccc1N		inactive
Oc1ccc(Cc2ccc(O)cc2)cc1	25 µM (active)	
[Cl][Sn]([c]1ccccc1)([c]1ccccc1)[c]1ccccc1	1.19 µM (active)	
CCOC(=O)CCN(SN(C)C(=O)Oc1cccc2c1OC(C)(C)C2)C(C)C	9.18 µM (active)	
CCOC(=O)C(SP(=S)(OC)OC)c1ccccc1 (stereo unspecified)	9.9 µM (active)	
O=C(O)C1(c2ccc3c(c2)OC[C@H](Cc2ccc(-c4ccccc4)cc2)[C@H]3O)CCCC1	5.29 µM (active)	
Oc1cc(Cl)c(Cl)cc1Cl	10.8 µM (active)	
BrCC(Br)c1ccccc1 (stereo unspecified)		inactive
CCCCCCCCCCCCN(C)C		inactive
CCCCCCCCCCCCc1cccc(S(=O)(=O)O)c1	18.7 µM (active)	
N#CCCC(Br)(C#N)CBr (stereo unspecified)		inactive
Cc1cc(C(C)(C)c2ccc(O)c(C)c2)ccc1O	8.57 µM (active)	
CC1(C)[C@H](C(=O)O[C@H](C#N)c2cccc(Oc3ccccc3)c2)[C@@H]1/C=C(\Cl)C(F)(F)F		inactive
Oc1cccc(-c2ccccc2)c1		inactive
O=[N+]([O-])c1ccc(Nc2ccccc2)cc1	20.4 µM (active)	

Source: PubChem BioAssay (EPA / NIEHS)
